We go through 7 sequences from paper PMC7862700, “An all-to-all approach to the identification of sequence-specific readers for epigenetic DNA modifications on cytosine”.

Test in all cases: DAPPL (digital affinity profiling via proximity ligation, sequencing); 10 mM Tris-HCl pH 7.5, 50 mM NaCl, 1 mM DTT, 4% glycerol, room temperature, 30 min; GST-TFs on glutathione beads, 16-mer random dsDNA library, 0.1% formaldehyde crosslink after washing; high values mean tight binding
In one test the target is T1, FEV (Homo sapiens, UniProt Q99581 1-238).
T1 sequence: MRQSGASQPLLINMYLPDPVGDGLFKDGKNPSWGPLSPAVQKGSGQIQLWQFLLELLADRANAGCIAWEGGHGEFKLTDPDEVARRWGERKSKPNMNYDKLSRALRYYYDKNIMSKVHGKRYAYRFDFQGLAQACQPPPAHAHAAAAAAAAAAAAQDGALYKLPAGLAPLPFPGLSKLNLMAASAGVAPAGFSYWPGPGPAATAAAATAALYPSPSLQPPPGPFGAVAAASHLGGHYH
The settings on record: protein: recombinant; tags: N-terminal GST; dsDNA, one strand shown. A digest of the protocol:
(§1)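 GST fusions of human transcription factors were expressed in yeast and captured with glutathione beads. Once given DNA barcodes and pooled alongside a tag-only sample, they were incubated for 30 min at room temperature with 200 nmole of a random double-stranded 16-mer DNA library in Tris/NaCl/DTT/glycerol buffer, then washed, crosslinked (0.1% formaldehyde), proximity-ligated, PCR-amplified and sequenced on an Illumina NextSeq500. The binding signal of each hexamer is its read frequency for a factor divided by its frequency for the tag-only sample.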

For a further test, the target named is ETV5 (Homo sapiens, UniProt P41161 1-510). The conditions noted are these: protein: recombinant; tags: N-terminal GST; dsDNA, one strand shown. A digest of the protocol: as §1
Chain of ETV5 (P41161 whole entry): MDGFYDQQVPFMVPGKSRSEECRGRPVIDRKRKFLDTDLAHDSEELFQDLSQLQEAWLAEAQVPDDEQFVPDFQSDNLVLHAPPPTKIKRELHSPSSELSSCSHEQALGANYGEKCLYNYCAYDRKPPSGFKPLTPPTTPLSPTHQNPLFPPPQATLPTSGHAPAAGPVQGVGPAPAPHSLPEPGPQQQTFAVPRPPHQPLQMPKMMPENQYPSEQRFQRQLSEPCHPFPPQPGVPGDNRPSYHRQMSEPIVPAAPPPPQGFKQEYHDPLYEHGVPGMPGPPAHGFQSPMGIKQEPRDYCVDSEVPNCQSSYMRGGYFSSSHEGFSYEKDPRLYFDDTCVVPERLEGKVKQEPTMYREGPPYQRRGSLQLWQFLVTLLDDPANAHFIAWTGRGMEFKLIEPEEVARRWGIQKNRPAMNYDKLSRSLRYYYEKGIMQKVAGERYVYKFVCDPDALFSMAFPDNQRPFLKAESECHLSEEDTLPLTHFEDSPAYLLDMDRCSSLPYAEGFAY
In another test the target is HSF1 (Homo sapiens, UniProt Q00613 1-529). The conditions noted are these: protein: recombinant; tags: N-terminal GST; chain copies: 3; dsDNA, one strand shown. A digest of the protocol: as §1
Chain of HSF1 (Q00613 whole entry): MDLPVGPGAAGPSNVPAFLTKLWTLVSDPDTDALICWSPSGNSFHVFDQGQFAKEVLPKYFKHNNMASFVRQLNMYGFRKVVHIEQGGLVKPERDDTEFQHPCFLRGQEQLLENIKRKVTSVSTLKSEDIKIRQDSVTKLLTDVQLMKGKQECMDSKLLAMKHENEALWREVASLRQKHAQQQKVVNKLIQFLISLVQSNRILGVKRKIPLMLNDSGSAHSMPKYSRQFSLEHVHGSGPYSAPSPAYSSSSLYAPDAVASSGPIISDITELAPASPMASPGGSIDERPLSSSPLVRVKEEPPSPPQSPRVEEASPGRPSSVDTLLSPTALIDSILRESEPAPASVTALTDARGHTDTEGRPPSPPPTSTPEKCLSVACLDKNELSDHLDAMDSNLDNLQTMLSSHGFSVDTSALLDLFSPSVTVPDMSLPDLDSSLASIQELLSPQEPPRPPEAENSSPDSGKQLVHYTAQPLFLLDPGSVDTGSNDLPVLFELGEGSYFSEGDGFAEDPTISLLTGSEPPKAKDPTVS
Another test concerns the target T2, SPIC (Homo sapiens, UniProt Q8N5J4 1-248).
T2 sequence: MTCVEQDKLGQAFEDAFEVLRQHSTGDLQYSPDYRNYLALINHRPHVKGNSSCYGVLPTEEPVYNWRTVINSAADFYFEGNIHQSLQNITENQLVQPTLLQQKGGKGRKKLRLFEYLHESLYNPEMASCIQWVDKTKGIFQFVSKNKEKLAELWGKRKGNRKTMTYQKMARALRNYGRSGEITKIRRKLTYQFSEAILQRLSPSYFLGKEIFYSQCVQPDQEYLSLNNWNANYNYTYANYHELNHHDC
The conditions noted are these: protein: recombinant; tags: N-terminal GST; dsDNA, one strand shown. A digest of the protocol: as §1

For another test, the target named is ELF4 (Homo sapiens, UniProt Q99607 1-663). The settings on record: protein: recombinant; tags: N-terminal GST; dsDNA, one strand shown. A digest of the protocol: as §1
Chain of ELF4 (Q99607 whole entry): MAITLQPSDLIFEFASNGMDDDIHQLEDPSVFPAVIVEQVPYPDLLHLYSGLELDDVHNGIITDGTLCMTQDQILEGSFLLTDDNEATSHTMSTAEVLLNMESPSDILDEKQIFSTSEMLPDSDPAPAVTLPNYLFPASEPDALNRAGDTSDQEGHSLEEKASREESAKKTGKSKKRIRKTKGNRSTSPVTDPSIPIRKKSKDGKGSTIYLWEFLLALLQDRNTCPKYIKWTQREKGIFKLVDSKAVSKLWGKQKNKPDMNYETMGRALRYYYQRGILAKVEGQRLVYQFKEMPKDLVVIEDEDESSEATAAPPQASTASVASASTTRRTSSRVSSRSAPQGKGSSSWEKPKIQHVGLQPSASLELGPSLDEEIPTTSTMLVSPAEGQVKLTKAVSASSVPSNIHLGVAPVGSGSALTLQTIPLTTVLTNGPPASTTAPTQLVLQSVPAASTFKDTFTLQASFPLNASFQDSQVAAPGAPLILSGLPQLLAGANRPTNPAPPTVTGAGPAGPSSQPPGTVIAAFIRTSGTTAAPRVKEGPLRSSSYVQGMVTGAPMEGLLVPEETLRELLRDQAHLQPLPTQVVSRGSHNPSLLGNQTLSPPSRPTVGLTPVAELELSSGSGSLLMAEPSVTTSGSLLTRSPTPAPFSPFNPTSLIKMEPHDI
Another test concerns the target T3, ELK4 (Homo sapiens, UniProt P28324-2 1-405).
T3 sequence: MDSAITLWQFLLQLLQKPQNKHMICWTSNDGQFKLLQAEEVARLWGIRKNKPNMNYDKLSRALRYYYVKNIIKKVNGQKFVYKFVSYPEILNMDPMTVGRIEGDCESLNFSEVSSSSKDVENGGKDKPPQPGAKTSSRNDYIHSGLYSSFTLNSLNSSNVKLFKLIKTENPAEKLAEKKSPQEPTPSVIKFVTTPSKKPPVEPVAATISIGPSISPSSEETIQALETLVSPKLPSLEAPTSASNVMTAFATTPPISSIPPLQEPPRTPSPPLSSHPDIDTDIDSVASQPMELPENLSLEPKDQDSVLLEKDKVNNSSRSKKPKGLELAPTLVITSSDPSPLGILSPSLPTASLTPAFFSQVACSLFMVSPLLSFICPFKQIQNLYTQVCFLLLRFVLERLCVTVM
The conditions noted are these: protein: recombinant; tags: N-terminal GST; dsDNA, one strand shown. In a few lines:
as §1

In the next test the target is T4, ETV2 (Homo sapiens, UniProt O00321 1-342).
T4 sequence: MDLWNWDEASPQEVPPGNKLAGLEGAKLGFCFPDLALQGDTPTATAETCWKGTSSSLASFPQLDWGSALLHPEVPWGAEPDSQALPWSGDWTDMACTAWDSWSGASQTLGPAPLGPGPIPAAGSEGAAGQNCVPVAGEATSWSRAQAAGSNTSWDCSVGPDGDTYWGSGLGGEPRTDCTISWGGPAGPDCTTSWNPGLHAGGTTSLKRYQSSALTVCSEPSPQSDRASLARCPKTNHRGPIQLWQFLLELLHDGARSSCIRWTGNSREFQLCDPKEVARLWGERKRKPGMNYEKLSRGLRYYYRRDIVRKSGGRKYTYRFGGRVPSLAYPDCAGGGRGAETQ
The conditions noted are these: protein: recombinant; tags: N-terminal GST; dsDNA, one strand shown. In a few lines:
as §1

The target of the next test is T5, ELF3 (Homo sapiens, UniProt P78545 1-371).
T5 sequence: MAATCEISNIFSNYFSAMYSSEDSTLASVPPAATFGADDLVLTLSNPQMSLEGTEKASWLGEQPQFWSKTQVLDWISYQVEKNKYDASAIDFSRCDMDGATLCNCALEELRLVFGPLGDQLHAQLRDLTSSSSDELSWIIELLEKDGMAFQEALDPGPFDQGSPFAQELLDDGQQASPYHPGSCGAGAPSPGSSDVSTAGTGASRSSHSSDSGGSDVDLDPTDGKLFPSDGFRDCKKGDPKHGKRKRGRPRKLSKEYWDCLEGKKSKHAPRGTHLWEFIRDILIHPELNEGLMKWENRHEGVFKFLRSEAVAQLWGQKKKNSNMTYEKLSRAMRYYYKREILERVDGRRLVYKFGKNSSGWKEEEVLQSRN
The conditions noted are these: protein: recombinant; tags: N-terminal GST; dsDNA, one strand shown. In a few lines:
as §1

In the next test the target is CRX (Homo sapiens, UniProt O43186 1-299). The conditions noted are these: protein: recombinant; tags: N-terminal GST; dsDNA, one strand shown. In a few lines:
as §1

The target of another test is ETV1 (Homo sapiens, UniProt P50549 1-477). The settings on record: protein: recombinant; tags: N-terminal GST; dsDNA, one strand shown. In a few lines: as §1
Chain of ETV1 (P50549 whole entry): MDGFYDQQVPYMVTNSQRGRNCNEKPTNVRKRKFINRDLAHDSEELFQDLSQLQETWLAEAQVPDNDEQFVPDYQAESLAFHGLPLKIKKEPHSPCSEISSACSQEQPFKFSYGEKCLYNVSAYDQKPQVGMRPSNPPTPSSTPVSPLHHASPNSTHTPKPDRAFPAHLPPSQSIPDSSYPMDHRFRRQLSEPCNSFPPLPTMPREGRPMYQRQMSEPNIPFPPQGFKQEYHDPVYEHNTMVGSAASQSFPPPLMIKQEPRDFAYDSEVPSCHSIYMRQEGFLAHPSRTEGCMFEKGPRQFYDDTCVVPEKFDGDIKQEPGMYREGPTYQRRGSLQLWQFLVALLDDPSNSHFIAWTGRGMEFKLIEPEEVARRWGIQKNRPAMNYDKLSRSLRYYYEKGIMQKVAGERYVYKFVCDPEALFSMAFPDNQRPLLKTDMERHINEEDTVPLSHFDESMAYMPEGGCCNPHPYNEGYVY

Chain of CRX (O43186 whole entry): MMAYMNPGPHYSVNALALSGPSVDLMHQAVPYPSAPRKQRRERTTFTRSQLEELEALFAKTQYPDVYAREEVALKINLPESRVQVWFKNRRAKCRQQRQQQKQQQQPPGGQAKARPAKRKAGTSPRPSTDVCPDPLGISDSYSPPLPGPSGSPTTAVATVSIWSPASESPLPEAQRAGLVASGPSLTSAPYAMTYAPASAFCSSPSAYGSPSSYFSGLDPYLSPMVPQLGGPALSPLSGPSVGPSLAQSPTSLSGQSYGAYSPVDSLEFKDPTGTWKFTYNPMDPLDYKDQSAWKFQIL

Consider ATGTTT, for which the binding signal is 1.36 fold enrichment (6-mer frequency, TF over GST control) with FEV; 1.4 fold enrichment (6-mer frequency, TF over GST control) in the test with ETV5; 1.32 fold enrichment (6-mer frequency, TF over GST control) with HSF1; 1.27 fold enrichment (6-mer frequency, TF over GST control) with SPIC; 1.3 fold enrichment (6-mer frequency, TF over GST control) with ELF4; 1.37 fold enrichment (6-mer frequency, TF over GST control) in the test with ELK4. The binding signal was 1.41 fold enrichment (6-mer frequency, TF over GST control) in the test with ETV2; 1.34 fold enrichment (6-mer frequency, TF over GST control) with ELF3; 1.26 fold enrichment (6-mer frequency, TF over GST control) with CRX; 1.26 fold enrichment (6-mer frequency, TF over GST control) with ETV1.
As to ATTTGA, the binding signal is 1.17 fold enrichment (6-mer frequency, TF over GST control) with FEV; 1.16 fold enrichment (6-mer frequency, TF over GST control) in the test with ETV5; 1.21 fold enrichment (6-mer frequency, TF over GST control) with HSF1; 1.11 fold enrichment (6-mer frequency, TF over GST control) with SPIC; 1.21 fold enrichment (6-mer frequency, TF over GST control) in the test with ELF4; 1.07 fold enrichment (6-mer frequency, TF over GST control) with ELK4. Also, the binding signal was 1.16 fold enrichment (6-mer frequency, TF over GST control) with ETV2; 1.16 fold enrichment (6-mer frequency, TF over GST control) with ELF3; 1.41 fold enrichment (6-mer frequency, TF over GST control) with CRX; 1.2 fold enrichment (6-mer frequency, TF over GST control) with ETV1.
Turning to CTCCAC, the binding signal with FEV is 1.42 fold enrichment (6-mer frequency, TF over GST control); with ETV5, 1.42 fold enrichment (6-mer frequency, TF over GST control); with HSF1, 1.26 fold enrichment (6-mer frequency, TF over GST control); with SPIC, 1.17 fold enrichment (6-mer frequency, TF over GST control); with ELF4, 1.4 fold enrichment (6-mer frequency, TF over GST control); with ELK4, 1.46 fold enrichment (6-mer frequency, TF over GST control). Besides, the binding signal is 1.3 fold enrichment (6-mer frequency, TF over GST control) with ETV2; 1.27 fold enrichment (6-mer frequency, TF over GST control) in the test with ELF3; 1.17 fold enrichment (6-mer frequency, TF over GST control) with CRX; 1.25 fold enrichment (6-mer frequency, TF over GST control) with ETV1.
Regarding ATTACC, the binding signal was 1.25 fold enrichment (6-mer frequency, TF over GST control) with FEV; 1.36 fold enrichment (6-mer frequency, TF over GST control) with ETV5; 1.58 fold enrichment (6-mer frequency, TF over GST control) with HSF1; 1.26 fold enrichment (6-mer frequency, TF over GST control) with SPIC; 1.17 fold enrichment (6-mer frequency, TF over GST control) with ELF4; 1.21 fold enrichment (6-mer frequency, TF over GST control) in the test with ELK4. Also, the binding signal was 1.4 fold enrichment (6-mer frequency, TF over GST control) with ETV2; 1.1 fold enrichment (6-mer frequency, TF over GST control) with ELF3; 2.17 fold enrichment (6-mer frequency, TF over GST control) with CRX; 1.23 fold enrichment (6-mer frequency, TF over GST control) in the test with ETV1.
Turning to ATGGTT, the binding signal with FEV is 1.34 fold enrichment (6-mer frequency, TF over GST control); in the test with ETV5, 1.31 fold enrichment (6-mer frequency, TF over GST control); with HSF1, 1.25 fold enrichment (6-mer frequency, TF over GST control); with SPIC it was 1.33 fold enrichment (6-mer frequency, TF over GST control); with ELF4, 1.32 fold enrichment (6-mer frequency, TF over GST control); in the test with ELK4, 1.42 fold enrichment (6-mer frequency, TF over GST control). In addition, the binding signal is 1.24 fold enrichment (6-mer frequency, TF over GST control) with ETV2; 1.38 fold enrichment (6-mer frequency, TF over GST control) with ELF3; 1.17 fold enrichment (6-mer frequency, TF over GST control) with CRX; 1.42 fold enrichment (6-mer frequency, TF over GST control) with ETV1.
As for CGACTC, the binding signal with FEV is 1.42 fold enrichment (6-mer frequency, TF over GST control); with ETV5, 1.44 fold enrichment (6-mer frequency, TF over GST control); in the test with HSF1, 1.37 fold enrichment (6-mer frequency, TF over GST control); with SPIC, 1.64 fold enrichment (6-mer frequency, TF over GST control); in the test with ELF4 it was 1.41 fold enrichment (6-mer frequency, TF over GST control); with ELK4 it was 1.35 fold enrichment (6-mer frequency, TF over GST control). Further, the binding signal was 1.34 fold enrichment (6-mer frequency, TF over GST control) with ETV2; 1.25 fold enrichment (6-mer frequency, TF over GST control) in the test with ELF3; 1.31 fold enrichment (6-mer frequency, TF over GST control) with CRX; 1.41 fold enrichment (6-mer frequency, TF over GST control) with ETV1.
Regarding AGATCC, the binding signal was 1.14 fold enrichment (6-mer frequency, TF over GST control) with FEV; 1.14 fold enrichment (6-mer frequency, TF over GST control) with ETV5; 1.11 fold enrichment (6-mer frequency, TF over GST control) with HSF1; 1.16 fold enrichment (6-mer frequency, TF over GST control) with SPIC; 1.14 fold enrichment (6-mer frequency, TF over GST control) with ELF4; 1.17 fold enrichment (6-mer frequency, TF over GST control) with ELK4. The binding signal with ETV2 is 1.06 fold enrichment (6-mer frequency, TF over GST control); with ELF3, 1.06 fold enrichment (6-mer frequency, TF over GST control); with CRX it was 1.11 fold enrichment (6-mer frequency, TF over GST control); with ETV1, 1.14 fold enrichment (6-mer frequency, TF over GST control).
